Test results from PubChem BioAssay (NCI).
Several values for one entry are separate records, joined by “and”; a condition that tells them apart may be missing. Identical values can stand only once. This is part of a sample that, as a whole, favours compounds with a hit. Of some 79,000 tested, about 15% had one in any assay. Values without a mark were called inactive. Activity calls are given as the source filed them. Cut-off read from the data, not from the text of the source: active = growth inhibition above about 70%; inactive = the rest.

Legend:
[1] = NCI Yeast Anticancer Drug Screen. Data for the rad50 strain (AID 155);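 note: 0% = growth of vehicle-only cultures of the same strain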; conditions: S. cerevisiae rad50 strain growth inhibition, active compounds read high; at 50.0 µM unless noted
Procedure, shortened: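 DNA repair mutant yeast, compound exposure, growth read-out; inhibition is taken relative to vehicle.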

[2] = NCI Yeast Anticancer Drug Screen. Data for the mec2-1 strain (AID 157); conditions: S. cerevisiae mec2-1 strain, active compounds read high; at 50.0 µM unless noted
Procedure, shortened: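 Cells of the genetically defined mec2-1 yeast strain are incubated with test compound. Inhibition of growth is calculated against vehicle-treated controls.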

[3] = NCI Yeast Anticancer Drug Screen. Data for the sgs1 mgt1 strain (AID 161);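 note: 0% = growth of cultures given vehicle only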; conditions: S. cerevisiae sgs1 mgt1 strain, active compounds read high; at 50.0 µM unless noted
Procedure, shortened: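 Read-out: growth inhibition vs vehicle controls. Cells: mutant yeast strain deficient in DNA damage repair.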

[4] = NCI Yeast Anticancer Drug Screen. Data for the cln2 rad14 strain (AID 165);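 note: 0% = growth equal to vehicle treated cultures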; conditions: S. cerevisiae cln2 rad14 strain, active compounds read high; at 50.0 µM unless noted
Procedure, shortened: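 The screen exposed genetically defined yeast (cln2 rad14) to test compounds and scored growth inhibition relative to vehicle-treated controls.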

[5] = NCI Yeast Anticancer Drug Screen. Data for the bub3 strain (AID 167); conditions: S. cerevisiae bub3 mutant strain, active compounds read high; at 50.0 µM unless noted
Procedure, shortened: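 In this screen, a yeast mutant lacking normal mitotic checkpoint function is challenged with compound. Relative growth versus vehicle gives the inhibition value.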

[6] = NCI Yeast Anticancer Drug Screen. Data for the mlh1 rad18 strain (AID 175); conditions: S. cerevisiae mlh1 rad18 strain growth inhibition, active compounds read high; at 50.0 µM unless noted
Procedure, shortened: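 Compound-treated yeast growth, normalised to vehicle controls. Strain bears defined DNA repair mutations.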

Nn1c(CCCl)nc2c(Br)cc(Br)cc2c1=O
growth inhibition [1]: 13.8%
growth inhibition [2]: 2.9%
growth inhibition [3]: -2.45%
growth inhibition [4]: 3.25%
growth inhibition [5]: 12.6%
growth inhibition [6]: 8.5%

CCSc1nnc(SCC)c2c1ncn2CC
growth inhibition [1]: 19.9%
growth inhibition [2]: 5.8%
growth inhibition [3]: 26.4%
growth inhibition [4]: -39.8%
growth inhibition [5]: 7.5%
growth inhibition [6]: 9.05%

CC1CCCN1c1ccnc2cc(Cl)ccc12 (stereo not given)
growth inhibition [1]: 11.9%
growth inhibition [2]: -3.3%
growth inhibition [3]: 7.15%
growth inhibition [4]: -2.2%
growth inhibition [5]: 8.25%
growth inhibition [6]: 20.3%

CCN(CC)c1c(C)c(-c2ccccc2)n[n+]([O-])c1-c1ccccc1
growth inhibition [1]: 35.9%
growth inhibition [2]: 24.1%
growth inhibition [3]: 14.4%
growth inhibition [4]: 1.85%
growth inhibition [5]: 17.9%
growth inhibition [6]: 24.8%

Cc1ccc2[nH]c3c(c2c1)C(=O)CCC3
growth inhibition [1]: -7.6%
growth inhibition [2]: -2.95%
growth inhibition [3]: -12.3%
growth inhibition [4]: -20.7%
growth inhibition [5]: -17.9%
growth inhibition [6]: -1.55%

COC(=O)C(=O)C1CCc2ccc3ccccc3c2C1=O (stereo not given)
growth inhibition [1]: -5.8%
growth inhibition [2]: 2.3%
growth inhibition [3]: 24.2%
growth inhibition [4]: -4.65%
growth inhibition [5]: 2.3%
growth inhibition [6]: 38.5%

O=C1NC(N2CCOCC2)=N/C1=C\c1ccc(Cl)cc1
growth inhibition [1]: 1.75%
growth inhibition [2]: 3.6%
growth inhibition [3]: 4.9%
growth inhibition [4]: -6.25%
growth inhibition [5]: -11.1%
growth inhibition [6]: -29.9%

CC1(C)C2=CC3(C)N(CN2c2ccccc21)c1ccccc1C3(C)C (stereo not given)
growth inhibition [1]: 17.1%
growth inhibition [2]: 24.4%
growth inhibition [3]: 18.8%
growth inhibition [4]: 7%
growth inhibition [5]: 12.9%
growth inhibition [6]: 15.9%

N#CCCC1(CCC#N)CCCC(CCC#N)(CCC#N)C1=O
growth inhibition [1]: 2%
growth inhibition [2]: 7.6%
growth inhibition [3]: 2.15%
growth inhibition [4]: -51.5%
growth inhibition [5]: 16.8%
growth inhibition [6]: 11.2%

Cc1ccc2nc(=O)c3cccnc3n2c1
growth inhibition [1]: 25.9%
growth inhibition [2]: 31.1%
growth inhibition [3]: 29.9%
growth inhibition [4]: 5.1%
growth inhibition [5]: 23.8%
growth inhibition [6]: 12.8%

Cc1ccc(C)n1-n1c(Cc2ccc(Cl)cc2)n[nH]c1=O
growth inhibition [1]: 8.5%
growth inhibition [2]: 3.05%
growth inhibition [3]: 16%
growth inhibition [4]: 8.05%
growth inhibition [5]: -4.4%
growth inhibition [6]: 13.1%

CC1(C)OC2OC3C(O)C(=O)OC3C2O1 (stereo not given)
growth inhibition [1]: -36.8%
growth inhibition [2]: -16.9%
growth inhibition [3]: -19.2%
growth inhibition [4]: -20%
growth inhibition [5]: -2.6%
growth inhibition [6]: -7.1%

S=c1[nH]nc(-c2n[nH]c3ccccc23)o1
growth inhibition [1]: 3.3%
growth inhibition [2]: 3.6%
growth inhibition [3]: 5.9%
growth inhibition [4]: -51.3%
growth inhibition [5]: -3%
growth inhibition [6]: 1.25%

NC(=S)Nc1ccc(-c2ccccc2)cc1
growth inhibition [1]: 17.4%
growth inhibition [2]: 25.9%
growth inhibition [3]: 49.1%
growth inhibition [4]: -1.65%
growth inhibition [5]: 22.8%
growth inhibition [6]: 40.3%

CC(=O)OCC1OC(n2c(-c3ccc(C)cc3)cc(-c3ccco3)c(C#N)c2=O)C(OC(C)=O)C(OC(C)=O)C1OC(C)=O (stereo not given)
growth inhibition [1]: 10.6% and -5.75%
growth inhibition [2]: 10.6% and -5.75%
growth inhibition [3]: 20.6% and 4.95%
growth inhibition [4]: 13.5% and -16.8%
growth inhibition [5]: 27.4% and -4.4%
growth inhibition [6]: 14.4% and 9.7%

CC1=CC(C)(C)N(C)C(N)=N1
growth inhibition [1]: -4.45%
growth inhibition [2]: -3.1%
growth inhibition [3]: -5.3%
growth inhibition [4]: -43.2%
growth inhibition [5]: -2.65%
growth inhibition [6]: -1.75%

O=S1(=O)c2ccccc2Nc2cc3ccccc3cc21
growth inhibition [1]: 6.75%
growth inhibition [2]: 2.4%
growth inhibition [3]: 0.85%
growth inhibition [4]: -11.5%
growth inhibition [5]: -2.55%
growth inhibition [6]: 6.25%

O=C1C(=O)c2ccccc2C(O)=C1CN1CCOCC1
growth inhibition [1]: 31.6%
growth inhibition [2]: 32.1%
growth inhibition [3]: 14.4%
growth inhibition [4]: 4.65%
growth inhibition [5]: 28%
growth inhibition [6]: 8.85%

O=C(O)C1=Cc2ccccc2OC1
growth inhibition [1]: 2.7%
growth inhibition [2]: -19.9%
growth inhibition [3]: -5.55%
growth inhibition [4]: -27.2%
growth inhibition [5]: -28.6%
growth inhibition [6]: -4.7%

Nc1nc(NCCO)c(NC=O)c(=O)[nH]1
growth inhibition [1]: -11.6%
growth inhibition [2]: 6%
growth inhibition [3]: -2.6%
growth inhibition [4]: -34.4%
growth inhibition [5]: -13.8%
growth inhibition [6]: -1.35%

CC(=O)N(c1nc2ccccc2s1)N1C(=O)c2ccccc2C1=O
growth inhibition [1]: -18.8%
growth inhibition [2]: -33.3%
growth inhibition [3]: -17.9%
growth inhibition [4]: -2.15%
growth inhibition [5]: -40.2%
growth inhibition [6]: -20.2%

Cc1c(CCN2CCOCC2)c(N2CCOCC2)n2c(nc3ccccc32)c1C#N
growth inhibition [1]: -14.7%
growth inhibition [2]: -11.9%
growth inhibition [3]: -9.2%
growth inhibition [4]: 1%
growth inhibition [5]: -16.3%
growth inhibition [6]: -15%

Cc1ccc(C)c(NS(=O)(=O)c2ccc(Cl)cc2)c1
growth inhibition [1]: 98.9% (active)
growth inhibition [2]: 99.2% (active)
growth inhibition [3]: 99.1% (active)
growth inhibition [4]: 99.3% (active)
growth inhibition [5]: 98.8% (active)
growth inhibition [6]: 99.2% (active)

COc1ccc(NC2Oc3cc4c(cc3C(c3cc(OC)c(O)c(OC)c3)C2C)OCO4)cc1 (stereo not given)
growth inhibition [1]: 5.1%
growth inhibition [2]: 0.1%
growth inhibition [3]: -6.15%
growth inhibition [4]: 2.65%
growth inhibition [5]: 6.6%
growth inhibition [6]: 4.8%

CCN(CC)CCOC(=O)c1ccc(NC(=O)OCCOCCOC(=O)Nc2ccc(C(=O)OCCN(CC)CC)cc2)cc1
growth inhibition [1]: -1.8%
growth inhibition [2]: -4.3%
growth inhibition [3]: 9.25%
growth inhibition [4]: -1.1%
growth inhibition [5]: -3.1%
growth inhibition [6]: 14.7%

O=C(Nc1ccc([N+](=O)[O-])cc1C(=O)O)c1ccc([N+](=O)[O-])cc1
growth inhibition [1]: 37.8%
growth inhibition [2]: -3.6%
growth inhibition [3]: 0.1%
growth inhibition [4]: 18.5%
growth inhibition [5]: -22.3%
growth inhibition [6]: 2%

O=[N+]([O-])C(c1ccccc1)C(c1ccccc1)C(c1ccccc1)[N+](=O)[O-] (stereo not given)
growth inhibition [1]: 4.25%
growth inhibition [2]: 6.05%
growth inhibition [3]: 5.6%
growth inhibition [4]: 23.2%
growth inhibition [5]: 22.6%
growth inhibition [6]: 10%

CCN(Cc1ccccc1)c1nnnn1-c1ccccc1
growth inhibition [1]: -2.5%
growth inhibition [2]: -5.25%
growth inhibition [3]: 8%
growth inhibition [4]: 6.75%
growth inhibition [5]: 12.1%
growth inhibition [6]: -10.6%

COc1ccc(N=N/C(=N/NC(=O)c2cc(Cl)ccc2C(=O)c2ccccc2)c2ccc(N(CCC#N)CCC#N)cc2C)cc1
growth inhibition [1]: 3.2%
growth inhibition [2]: 12.6%
growth inhibition [3]: -32.9%
growth inhibition [4]: 12.5%
growth inhibition [5]: -11.9%
growth inhibition [6]: 12.8%

Cc1cc(Cl)ccc1NC(=O)Oc1ccc(C#N)cc1
growth inhibition [1]: -13.8%
growth inhibition [2]: -18.4%
growth inhibition [3]: -25.2%
growth inhibition [4]: -10.6%
growth inhibition [5]: -17.1%
growth inhibition [6]: -19.4%

CNC(=O)OCc1c(COC(=O)NC)c(C)n(-c2ccc(Cl)cc2)c1C
growth inhibition [1]: 38.8%
growth inhibition [2]: 40.4%
growth inhibition [3]: 83.2% (active)
growth inhibition [4]: 24.6%
growth inhibition [5]: 84.5% (active)
growth inhibition [6]: 91.3% (active)

O=C1OC(C(O)C(O)CO)C(O)C1O (stereo not given)
growth inhibition [1]: 8.2% and -17.4%
growth inhibition [2]: 7.7% and -27.4%
growth inhibition [3]: 1.35% and -34.2%
growth inhibition [4]: -16.9% and -32.7%
growth inhibition [5]: 14.4% and -0.9%
growth inhibition [6]: -23.7% and -1.8%

Cc1c(Cl)cccc1NC(=O)CCl
growth inhibition [1]: 7.95%
growth inhibition [2]: 32.1%
growth inhibition [3]: 28.2%
growth inhibition [4]: 5.75%
growth inhibition [5]: -3.85%
growth inhibition [6]: 16.2%

CCOC(Nc1cc(Cl)cc(Cl)c1)C(=O)c1ccccc1 (stereo not given)
growth inhibition [1]: -1.9%
growth inhibition [2]: -0.7%
growth inhibition [3]: -9.8%
growth inhibition [4]: -3.05%
growth inhibition [5]: 4.05%
growth inhibition [6]: -5.65%

C[n+]1ccc2ccccc2c1
growth inhibition [1]: 6.9% and -7.2%
growth inhibition [2]: 0.55% and 5.3%
growth inhibition [3]: 21.2% and 1.15%
growth inhibition [4]: -36.8% and -2.25%
growth inhibition [5]: 3.05% and -6.5%
growth inhibition [6]: 9.6% and 10.4%

Nn1nnc2ccccc21
growth inhibition [1]: 26.8%
growth inhibition [2]: 24.8%
growth inhibition [3]: 16.3%
growth inhibition [4]: 33%
growth inhibition [5]: 7.1%
growth inhibition [6]: 32.1%

CC12C=CC(=O)C(O)C1CC=CC2 (stereo not given)
growth inhibition [1]: 12.6%
growth inhibition [2]: 14.3%
growth inhibition [3]: 4.3%
growth inhibition [4]: 6.05%
growth inhibition [5]: 11.4%
growth inhibition [6]: 8.95%

O=C(O)CCCn1nnc2c(=O)[nH][nH]c(=O)c21
growth inhibition [1]: 7.3%
growth inhibition [2]: 5.65%
growth inhibition [3]: 4.4%
growth inhibition [4]: -7.75%
growth inhibition [5]: -0.25%
growth inhibition [6]: 11.6%

CCCCC(C(=O)CCC(=O)Nc1ccc(Cl)c(Cl)c1)C(=O)C(C)C (stereo not given)
growth inhibition [1]: -7%
growth inhibition [2]: -18.8%
growth inhibition [3]: 19.1%
growth inhibition [4]: -0.3%
growth inhibition [5]: 8.4%
growth inhibition [6]: -2.4%

COc1ccc(N2CC[N+](c3ccc(N(C)C)cc3)=C2C2=[N+](c3ccc(N(C)C)cc3)CCN2c2ccc(OC)cc2)cc1
growth inhibition [1]: 0.3%
growth inhibition [2]: -6.8%
growth inhibition [3]: -17.4%
growth inhibition [4]: -7.6%
growth inhibition [5]: -10.2%
growth inhibition [6]: 20.5%
